MITF primary: MITF inhibitors, primary screen, biochemical, AlphaScreen, human | Microphthalmia-associated transcription factor (Homo sapiens), O75030 | AlphaScreen MITF homodimerization, bead proximity signal | inhibition, % at 2.6 µM | 0.91% of 650,000 active | AID 1259374, 2018; in the data active = inhibition above about 50%;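 also: 0% = vehicle wells with protein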
TEAD-YAP block: TEAD-YAP interaction inhibition, primary screen, TEAD-YAP interaction inhibitor project, luminescence, HEK-TIYL cells; AID 1259422, 2018; 1.4% of 640,000 active; TEAD-Gal4/YAP UAS-luciferase luminescence; inhibition, % at 9.12 µM; in the data active = inhibition above about 32%;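 also: 0% = median of test compound wells and 100% = reference inhibitor wells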
GPR151 ag: activators of human GPR151, primary screen, cell-based, PathHunter beta-arrestin, luminescence; G-protein coupled receptor 151 (Homo sapiens), Q8TDV0; AID 1508602, 2020; PathHunter beta-arrestin GPR151 cells; 1% of 650,000 active; activation, % at 11.2 µM; in the data active = activation above about 4.9%;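 also: 0% = median of compound wells and 100% = cells with positive control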
FBW7 activator: FBW7 E3 ligase activators, primary screen, biochemical, AlphaScreen, human. F-box/WD repeat-containing protein 7 (Homo sapiens), Q969H0. AlphaScreen FBW7–phospho-cyclin E peptide binding, activator screen. normalized activity (activation), % at 26.1 µM. 0.13% of 650,000 active. AID 1259310, 2017; in the data active = normalized activity above about 1.9%;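 also: purified mutant Fbw7 with reduced substrate affinity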
Target sequence (Q969H0 whole entry, looked up): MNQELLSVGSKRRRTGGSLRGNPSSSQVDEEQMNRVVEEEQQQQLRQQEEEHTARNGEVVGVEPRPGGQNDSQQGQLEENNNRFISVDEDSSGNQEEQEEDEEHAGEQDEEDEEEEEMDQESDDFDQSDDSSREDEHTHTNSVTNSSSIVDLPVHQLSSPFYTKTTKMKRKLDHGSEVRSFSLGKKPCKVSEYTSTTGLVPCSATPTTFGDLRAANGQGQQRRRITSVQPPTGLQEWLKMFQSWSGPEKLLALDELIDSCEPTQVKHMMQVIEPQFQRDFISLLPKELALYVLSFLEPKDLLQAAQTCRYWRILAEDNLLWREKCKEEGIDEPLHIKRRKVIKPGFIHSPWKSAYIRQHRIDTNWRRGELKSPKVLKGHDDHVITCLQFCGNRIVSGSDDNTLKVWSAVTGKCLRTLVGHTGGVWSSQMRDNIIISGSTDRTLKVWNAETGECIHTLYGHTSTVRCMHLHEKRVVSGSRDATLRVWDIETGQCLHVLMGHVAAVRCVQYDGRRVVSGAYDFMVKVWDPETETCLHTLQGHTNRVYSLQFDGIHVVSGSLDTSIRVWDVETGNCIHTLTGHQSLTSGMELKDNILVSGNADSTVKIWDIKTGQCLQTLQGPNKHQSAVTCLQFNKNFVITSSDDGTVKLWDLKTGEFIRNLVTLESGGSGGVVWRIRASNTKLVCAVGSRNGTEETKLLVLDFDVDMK
GPR151 conf act: GPR151 activators, triplicate retest, confirmation, cell-based, PathHunter beta-arrestin, luminescence; activation, % at 11.2 µM; shares compounds with GPR151 ag; 6,700 tested, under 10 active; GPR151 PathHunter beta-arrestin cells, 90 min; % of EA-reagent control over plate median;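 active = mean percent activation across replicates above the confirmation screen cutoff of 4.91%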
GPR119 ag: GPR119 activators in beta-arrestin cells, counter-screen for GPR151 activator project, cell-based, PathHunter beta-arrestin, luminescence, triplicate | shares compounds with GPR151 ag | 90 min; 0 = compound-well median, 100 = enzyme-acceptor control | activation, % at 11.2 µM | 0.3% of 6,700 active;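 active = mean percent activation in the counterscreen above 29.09%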;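 also: counterscreen on off-target GPR119 to flag nonselective hits from the GPR151 activator screen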
Starred values were filed as active, the others as inactive. A selection: hits, their analogues and other compounds. The true share with any hit is near 3.4%.

CC(=O)C1=C(C)N(Cc2ccccc2)C(=O)N[C@@H]1c1cccc(C(F)(F)F)c1 was read as MITF primary -2, GPR151 ag 0 and FBW7 activator 0.
For CC(C)Oc1ccc(CN2CCC3(CC2)CC3C(=O)N(C)Cc2cscn2)cc1 (configuration not stated) the results were MITF primary 6, TEAD-YAP block 3, GPR151 ag 0 and FBW7 activator 0.
`COC(=O)c1ccccc1NC(=O)CN1C(=O)c2ccc([N+](=O)[O-])cc2C1=O` gave MITF primary 8, TEAD-YAP block 2, GPR151 ag -1 and FBW7 activator 0.
Screening O=C(Nc1nncs1)c1ncoc1-c1cccs1 returned MITF primary -16, TEAD-YAP block 8, GPR151 ag -1 and FBW7 activator 0.
For COc1cc(CCN2C(=O)N[C@@H](c3cccc(C(F)(F)F)c3)C(C(C)=O)=C2C)cc(OC)c1OC the results were MITF primary -27, GPR151 ag 0 and FBW7 activator 0.
For Cc1ccc(-c2cnn3c(NCc4ccccn4)ccnc23)cc1 the results were MITF primary 18, TEAD-YAP block -47, GPR151 ag 0 and FBW7 activator -1.
For CC(=O)c1ccc(NC(=O)CSc2ccc3nnc(-c4ccc(C)cc4)n3n2)cc1 the results were MITF primary 12, TEAD-YAP block 6, GPR151 ag 5.8*, FBW7 activator 0, GPR151 conf act -1 and GPR119 ag 8.
For COC(=O)C1=C(C)N(Cc2ccccc2)C(=O)N[C@H]1c1cccc(C(F)(F)F)c1 the results were MITF primary -10, GPR151 ag 8.6*, FBW7 activator 0, GPR151 conf act -1 and GPR119 ag -10.
For COc1ccc(C(=O)N/C(=C/c2ccc([N+](=O)[O-])cc2)C(=O)Nc2ccccc2Cl)c(Cl)c1 the results were MITF primary 3, TEAD-YAP block 2, GPR151 ag 1 and FBW7 activator 0.
For O=C(Nc1nccs1)c1ncoc1-c1cccs1 the results were MITF primary -14, TEAD-YAP block 5, GPR151 ag 8.7*, FBW7 activator 0, GPR151 conf act 0 and GPR119 ag 4.
CC(C)C(NC(=O)c1ccc(F)cc1)C(=O)O (configuration not stated) was read as MITF primary 3, TEAD-YAP block 1, GPR151 ag -1 and FBW7 activator 0.
FC(F)(F)c1ccc(Cn2cnc3c(NC4CCN(Cc5ccccc5)CC4)nc(-c4csc5ccccc45)nc32)cc1 was read as MITF primary -3, TEAD-YAP block 8, GPR151 ag 7.0*, FBW7 activator 0, GPR151 conf act 0 and GPR119 ag 3.
FC(F)(F)c1ccc(Cn2cnc3c(NC4CC4)nc(-c4csc5ccccc45)nc32)cc1 was read as MITF primary 4, TEAD-YAP block -6, GPR151 ag 1 and FBW7 activator 0.
O=C(NCCN1CCOCC1)c1nn2c(c1Cl)NC(c1ccco1)CC2C(F)(F)F (configuration not stated) was read as MITF primary 2, TEAD-YAP block -1, GPR151 ag 5.7*, FBW7 activator 0, GPR151 conf act 0 and GPR119 ag 1.
For CCOC(=O)c1c(NC(=O)c2cccnc2Cl)sc2c1CCCC2 the results were MITF primary 6, TEAD-YAP block 11, GPR151 ag -1 and FBW7 activator 0.
`Nc1c(C(=O)NCC2CCCO2)sc2nc3cc4c(cc3cc12)OCCO4` (configuration not stated) gave MITF primary -3, TEAD-YAP block 17, GPR151 ag 1 and FBW7 activator 0.
For CCOC(=O)CN1C(=O)N[C@@H](c2cccc(C(F)(F)F)c2)C(C(C)=O)=C1C the results were MITF primary 4, GPR151 ag 10.0*, FBW7 activator 0, GPR151 conf act 1 and GPR119 ag 12.
COc1ccccc1C1(NC(=O)CCn2cccn2)CCCC1 was read as MITF primary 15, TEAD-YAP block 5, GPR151 ag 2 and FBW7 activator 0.
`c1ccc2c(-c3nc(NC4CC4)c4ncn(C5CCCCC5)c4n3)csc2c1` gave MITF primary -3, TEAD-YAP block -13, GPR151 ag 7.5*, FBW7 activator 0, GPR151 conf act -1 and GPR119 ag -16.
COc1ccc(-n2c(Cc3cc(=O)[nH]c(=O)[nH]3)nnc2SC(C)C)cc1 was read as MITF primary 3, TEAD-YAP block 0, GPR151 ag 3 and FBW7 activator 0.
For COC(c1ccc2c(c1)CN(C(=O)c1nc3ncccn3n1)CCO2)C1CCCCC1 (configuration not stated) the results were MITF primary 8, TEAD-YAP block -4, GPR151 ag 9.5*, FBW7 activator 0, GPR151 conf act 0 and GPR119 ag 11.
O=C(NCCN1CCOCC1)c1nn2c(c1Cl)NC(c1ccc(Br)cc1)CC2C(F)(F)F (configuration not stated) was read as MITF primary -2, TEAD-YAP block -2, GPR151 ag 0 and FBW7 activator 0.
For CC(=O)c1ccc(NC(=O)CSc2ccc3nnc(-c4ccc(F)cc4)n3n2)cc1 the results were MITF primary -3, TEAD-YAP block 8, GPR151 ag -1 and FBW7 activator 0.
COc1cc(NC(=O)c2c(-c3c(Cl)cccc3Cl)noc2C)c(OC)cc1Cl was read as MITF primary 0, TEAD-YAP block -6, GPR151 ag 1 and FBW7 activator 0.
`CCOc1cc(/C=C(\C#N)C(=O)c2ccccc2)ccc1OCCn1c([N+](=O)[O-])cnc1C` gave MITF primary 5, TEAD-YAP block -8, GPR151 ag 8.9*, FBW7 activator 0, GPR151 conf act -1 and GPR119 ag 0.
Screening COC(=O)c1cccc(NC(=O)CN2C(=O)c3ccc([N+](=O)[O-])cc3C2=O)c1C returned MITF primary -10, TEAD-YAP block -3, GPR151 ag 5.1*, FBW7 activator 1, GPR151 conf act 1 and GPR119 ag 10.
For COc1ccccc1C1(NC(=O)CCn2nc(C)cc2C)CCCC1 the results were MITF primary -11, TEAD-YAP block 8, GPR151 ag 5.0*, FBW7 activator 0, GPR151 conf act 1 and GPR119 ag -3.
